PKA-R1A activ – activators of PKA-R1A holoenzyme, primary screen, biochemical, fluorescence polarization, Cy5-IP20, bovine R1A, mouse PKAc | cAMP-dependent protein kinase type I-alpha regulatory subunit (Bos taurus) + … | PKA-R1A dissociation; scaled: DMSO 0%, 113 µM cGMP 100% | activation, % at 11.4 µM | 0.083% of 340,000 active;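 active = percent activation above the mean of all tested compounds plus 3 SD, cut at about 19% in these data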;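 note: higher means more PKAc released from R1A so a rise in polarization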
PKA-R2B activ – activators of PKA-R2B holoenzyme, primary screen, biochemical, fluorescence polarization, Cy5-IP20, human | AID 504700, 2011 | activation, % at 11.4 µM | PKA-R2B holoenzyme dissociation; R2B truncated from residue 108, S112A mutant; 0% DMSO only, 100% 113 µM cGMP | 0.079% of 340,000 active | cAMP-dependent protein kinase catalytic subunit beta (Homo sapiens) + cAMP-dependent …;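 active = activation above a cutoff set at the mean over all compounds plus 3 SD, cut at about 18% in these data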;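 note: higher means more holoenzyme dissociation and a rise in polarization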
CHT block – inhibitors of human choline transporter CHT; High affinity choline transporter 1 (Homo sapiens), Q9GZV3; CHT-expressing cells, membrane potential dye, choline response; active compounds read low; B-score at 10 µM; 0.86% of 310,000 active; AID 488975, 2010;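 active = B-score over 3 SD under the library average, and starting fluorescence ratio not unusually high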;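 note: choline stimulus applied at its EC90 after an EC20 pre-addition; B-score computed on integrated fluorescence ratio after choline addition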
CHT allo act – CHT positive allosteric modulators, primary screen, cell-based, membrane potential dye, choline EC20; High affinity choline transporter 1 (Homo sapiens), Q9GZV3; CHT-expressing cells; active compounds read high; LV-AA mutant CHT in HEK293 cells; B-score at 10 µM; 0.49% of 310,000 active; AID 488977, 2010;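 active = initial fluorescence not abnormally high and integrated response B-score, plate-corrected, over 3 SD above library mean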
ANO1 block – TMEM16A chloride channel inhibitors, primary screen, cell-based, HTS; Anoctamin-1 (Mus musculus), Q8BHY3; HEK293 TMEM16A/YFP iodide influx fluorescence, ionomycin; normalized B-score (activity score, 25-100; higher = stronger inhibition) at 10 µM; 1.2% of 310,000 active; AID 588511, 2011;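 active = ratio plate-corrected score three or more library SD toward inhibition, starting fluorescence score within five deviations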;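 note: score derived from kinetic fluorescence span divided by baseline fluorescence per well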
Target sequence (Q8BHY3 whole entry, looked up): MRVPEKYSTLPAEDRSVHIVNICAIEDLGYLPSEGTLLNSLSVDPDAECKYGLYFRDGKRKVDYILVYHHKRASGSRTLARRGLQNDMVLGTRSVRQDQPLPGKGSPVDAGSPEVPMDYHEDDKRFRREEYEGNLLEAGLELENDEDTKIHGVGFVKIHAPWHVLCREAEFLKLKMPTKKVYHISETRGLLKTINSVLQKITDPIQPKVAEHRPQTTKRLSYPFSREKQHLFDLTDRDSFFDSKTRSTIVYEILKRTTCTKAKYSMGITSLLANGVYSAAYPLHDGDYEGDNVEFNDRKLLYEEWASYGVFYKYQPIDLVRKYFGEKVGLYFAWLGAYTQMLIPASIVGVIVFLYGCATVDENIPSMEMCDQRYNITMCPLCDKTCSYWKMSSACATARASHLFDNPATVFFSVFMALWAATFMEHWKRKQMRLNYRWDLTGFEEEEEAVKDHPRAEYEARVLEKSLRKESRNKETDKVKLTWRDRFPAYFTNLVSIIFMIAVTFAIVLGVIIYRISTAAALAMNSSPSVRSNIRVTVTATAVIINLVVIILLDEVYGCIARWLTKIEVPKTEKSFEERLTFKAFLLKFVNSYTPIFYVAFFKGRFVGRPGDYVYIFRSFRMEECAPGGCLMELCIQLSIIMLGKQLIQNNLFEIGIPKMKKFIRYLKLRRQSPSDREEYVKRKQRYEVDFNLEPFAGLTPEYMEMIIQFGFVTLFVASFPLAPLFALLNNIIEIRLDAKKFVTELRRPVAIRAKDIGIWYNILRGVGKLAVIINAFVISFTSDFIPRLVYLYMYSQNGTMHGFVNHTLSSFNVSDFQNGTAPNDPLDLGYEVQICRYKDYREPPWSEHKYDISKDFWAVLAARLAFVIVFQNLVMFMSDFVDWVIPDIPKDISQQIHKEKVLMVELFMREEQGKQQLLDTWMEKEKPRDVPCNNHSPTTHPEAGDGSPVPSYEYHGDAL
ANO1 activ – TMEM16A chloride channel activators or potentiators, primary screen, cell-based, HTS; B-score at 10 µM; Anoctamin-1 (Mus musculus), Q8BHY3; 0.3% of 340,000 active; HEK293 TMEM16A/YFP-H148Q/I152L, iodide quench fluorescence; active compounds read low;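 active = fluorescence-ratio B-score plate-corrected deviation score at least 3 library SD below zero, with starting fluorescence score within 5 deviations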;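 note: channel opened by trigger with iodide after compound preincubation; score built on the fluorescence ratio of max minus min over baseline; more negative score means more quench and so TMEM16A activation or potentiation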
TMEM16A reconf – TMEM16A chloride channel inhibitors, confirmation, cell-based, re-confirmation; inhibition, % at 10 µM; AID 652189, 2013; shares compounds with ANO1 block; HEK293 TMEM16A/YFP-H148Q, iodide quench fluorescence; ionomycin added to raise cell calcium; 39% of 2,300 active;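 active = mean duplicate percent inhibition, scaled so buffer wells are 0 and the reference blocker 100, over three buffer SD above buffer mean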
TMEM16A Ca cntr – calcium mobilization in TMEM16A/YFP HEK293 cells, confirmation, counter-screen for TMEM16A inhibitor project. calcium response (% of ionomycin), % at 10 µM. Fluo4 calcium mobilization. shares compounds with ANO1 block. 2% of 2,300 active;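 active = duplicate-averaged calcium signal over 20% of the ionomycin maximum, relative to buffer baseline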;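 note: each well's signal is peak minus trough fluorescence divided by its pre-addition baseline; 0% = buffer wells and 100% = ionomycin wells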
Parental YFP cnt – iodide YFP quench changes in parental YFP-HEK293, counter-screen for TMEM16A inhibitor project, cell-based | shares compounds with ANO1 block | 2,300 tested, under 10 active | ionomycin | YFP ratio F(max-min)/F0 at 10 µM;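 active = yellow fluorescent protein signal ratio exceeding the buffer control mean by over 5 SD of those controls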;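 note: ratio is mean of duplicate wells from kinetic YFP trace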
ClC-1 rat inh – ClC-1 chloride channel inhibition, selectivity assay for TMEM16A inhibitor project, cell-based, voltage-dependent ClC-1; shares compounds with ANO1 block; CHO ClC-1-YFP, iodide influx fluorescence quench; iodide control reads 0, buffer control 100; ratio percent, % at 10 µM; AID 652236, 2013; 2,300 tested, under 10 active;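 active = duplicate-mean ratio percent above the mean of iodide-only control wells, which defines zero, plus 5 of their SD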;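 note: higher percent means stronger block of ClC-1 iodide influx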
An asterisk follows results filed as active; i = inactive; · = no result shown. In the library only some 2.5% were active in any assay of this set; here they are far more common.

SMILES	PKA-R1A activ	PKA-R2B activ	CHT block	CHT allo act	ANO1 block	ANO1 activ	TMEM16A reconf	TMEM16A Ca cntr	Parental YFP cnt	ClC-1 rat inh
Cc1cc(C)n2nc(-c3ccsc3-n3c(C)ccc3C)cc2n1	-3	4	i	i	i	i	·	·	·	·
COC(=O)c1ccc(NC(=O)C2C3CCC(C3)C2C(=O)O)cc1 (configuration not stated)	-1	-14	i	i	i	i	·	·	·	·
C/C(=N\NC(=O)CCn1nnc2ccccc21)c1ccco1	-14	-11	i	i	i	i	·	·	·	·
COCCOc1ccc(C(F)(F)F)cc1NC(=O)CN1C(=O)NC(C)(c2ccc3c(c2)OCO3)C1=O (configuration not stated)	-7	-4	i	i	i	i	·	·	·	·
COc1ccccc1-c1c(C)nn2c(N3CCCCCC3)cc(C)nc12	3	0	i	i	100*	i	34%*	i	-0.82	-19
Cc1cc(Nc2ccccc2)nc(NCc2ccccc2)n1	-3	-15	i	i	100*	i	i	i	-1.1	-24
COC(=O)CCc1cccc(CCC(=O)OC)c1	5	9	i	i	25*	i	i	i	-0.97	-8
Cc1cccc([C@@H]2[C@@H]3C(=O)N(Cc4ccccc4)C(=O)[C@@H]3[C@]3(C)C(=O)N(c4ccc(C(F)(F)F)cc4)C(=O)N23)c1	-5	-4	i	i	i	i	·	·	·	·
CC(=O)c1cccc(S(=O)(=O)Nc2ccc3nc(C)sc3c2)c1	-4	5	i	i	100*	i	i	i	-0.96	-10
O=S(=O)(NC1CCCCC1N1CCCCC1)c1ccccc1 (configuration not stated)	-2	-7	i	i	i	i	·	·	·	·
CCCN(CCC)CCN1C(=O)C2C(C(=O)Nc3cccc(SC)c3)C3C=CC2(O3)C1C(=O)NC1CCCCC1 (configuration not stated)	-3	6	i	i	100*	i	i	i	-1.1	-1
CC(=O)Nc1ccc(/C=N/N2C(=O)NC(C)(c3ccc(OC(F)F)cc3)C2=O)cc1 (configuration not stated)	-12	-3	i	i	100*	-13*	93%*	i	-0.96	-6
O=C(O)COc1ccccc1/C=C1\SC(=S)N(NC(=O)c2ccccc2O)C1=O	-8	3	i	i	i	i	i	i	-0.85	19
CCOC(=O)c1cccc(NC(=O)CSc2nc3ccccc3c(=O)n2CC)c1	-3	-2	i	i	i	i	·	·	·	·
Nc1ccc2c(c1)COc1ccccc1O2	2	0	i	i	i	i	·	·	·	·
COc1ccc(OC)c(S(=O)(=O)NCCS(=O)(=O)N2CCN(c3ccccc3)CC2)c1	-7	0	i	i	i	i	·	·	·	·
CO/N=C(/C(=O)N[C@@H]1C(=O)N2C(C(=O)O)=CCS[C@H]12)c1cnc(N)s1	·	·	i	i	i	·	·	·	·	·
Cc1ccc(C(C)C)c(Oc2nnnn2-c2ccccc2)c1	0	-12	i	i	25*	i	26%*	i	-0.9	-8
O=C(Nc1ccc2oc(-c3ccccc3F)nc2c1)c1ccc2c(c1)OCCO2	-6	-10	i	i	100*	i	17%*	i	-1	-14
CCOc1ccc(CC(=O)NNC(=S)NC)cc1Br	·	·	i	i	i	i	·	·	·	·
COc1ccc(-c2nc3cnccn3c2NCc2ccccc2)cc1SC1CCCCC1	-4	-4	i	i	25*	i	i	i	-1.3	-4
O=C(Nc1ccn(-c2ccccc2)n1)c1ccc(S(=O)(=O)N2CCCCCC2)cc1	3	-19	i	i	25*	i	i	i	-1.2	-7
COc1ccc(C2(O)CCN(CC(=O)Nc3nc(-c4ccccc4)cs3)CC2)cc1	1	4	i	i	25*	i	36%*	i	-0.81	-29
C[C@]1(CC/C(=C/CO)CO)[C@H](CO)CC[C@@]23COC(=O)C2=CCC[C@@H]31	-11	-7	i	i	i	i	·	·	·	·
CSc1ncccc1C(=O)N1CCCC(C(=O)c2ccc3ccccc3c2)C1 (configuration not stated)	-10	-1	i	i	i	i	·	·	·	·
SMILES	PKA-R1A activ	PKA-R2B activ	CHT block	CHT allo act	ANO1 block	ANO1 activ	TMEM16A reconf	TMEM16A Ca cntr	Parental YFP cnt	ClC-1 rat inh
Nc1nonc1-n1nnc(C(=O)N/N=C/c2ccccc2Br)c1CN1CCCC1	4	-5	i	i	i	i	·	·	·	·
CC(C)C(=O)N1CCN(c2nc(-c3ccc(Cl)cc3)cs2)CC1	-4	-7	i	i	25*	i	34%*	i	-1.1	-12
c1ccc2c(c1)OCC(CNc1ncnc3sccc13)O2 (configuration not stated)	-11	-1	i	i	25*	i	i	i	-1.3	-24
COc1cccc(C(=O)C(CCC#N)c2ccccc2)c1 (configuration not stated)	-3	-6	·	·	·	·	·	·	·	·
CCc1ccc(NC(=O)c2cnc(N3CCN(c4ccccn4)CC3)c3ccccc23)cc1	·	·	i	i	i	i	i	i	-1.2	0
CCOC(=O)Cc1csc(NC(=O)c2ccncc2)n1	-4	-10	i	i	100*	i	19%*	i	-0.85	-10

Bioassay records (PubChem)
